Test results as given in publication PMC7862700, “An all-to-all approach to the identification of sequence-specific readers for epigenetic DNA modifications on cytosine”.

Tests used:
Experiment in all cases: DAPPL (digital affinity profiling via proximity ligation, sequencing); 10 mM Tris-HCl pH 7.5, 50 mM NaCl, 1 mM DTT, 4% glycerol, room temperature, 30 min; GST-TFs on glutathione beads, 16-mer random dsDNA library, 0.1% formaldehyde crosslink after washing; high values mean tight binding
[1] = molecular target: T1, FEV (Homo sapiens, UniProt Q99581 1-238); conditions: protein: recombinant; tags: N-terminal GST; dsDNA, one strand shown
T1 sequence: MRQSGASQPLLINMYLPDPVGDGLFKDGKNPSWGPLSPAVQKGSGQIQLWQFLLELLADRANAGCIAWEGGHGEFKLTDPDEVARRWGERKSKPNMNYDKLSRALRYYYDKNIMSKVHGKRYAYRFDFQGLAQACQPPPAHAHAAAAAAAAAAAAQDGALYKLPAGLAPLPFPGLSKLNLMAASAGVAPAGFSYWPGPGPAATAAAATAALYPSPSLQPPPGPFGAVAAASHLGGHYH
Procedure, shortened: (§1)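 Binding signal is each hexamer's read frequency for a factor divided by its frequency in the tag-only sample. The factors were GST-fused human transcription factors from yeast, captured on glutathione beads, DNA-barcoded and pooled with that sample. Pools were incubated with 200 nmole of a random double-stranded 16-mer DNA library in Tris/NaCl/DTT/glycerol buffer at room temperature for 30 min, then washed, crosslinked with 0.1% formaldehyde, proximity-ligated with BsaI/T4 ligase (1 h, 37 °C), PCR-amplified and sequenced on an Illumina NextSeq500.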

[2] = molecular target: ETV5 (Homo sapiens, UniProt P41161 1-510); conditions: protein: recombinant; tags: N-terminal GST; dsDNA, one strand shown
ETV5, sequence (P41161 whole entry): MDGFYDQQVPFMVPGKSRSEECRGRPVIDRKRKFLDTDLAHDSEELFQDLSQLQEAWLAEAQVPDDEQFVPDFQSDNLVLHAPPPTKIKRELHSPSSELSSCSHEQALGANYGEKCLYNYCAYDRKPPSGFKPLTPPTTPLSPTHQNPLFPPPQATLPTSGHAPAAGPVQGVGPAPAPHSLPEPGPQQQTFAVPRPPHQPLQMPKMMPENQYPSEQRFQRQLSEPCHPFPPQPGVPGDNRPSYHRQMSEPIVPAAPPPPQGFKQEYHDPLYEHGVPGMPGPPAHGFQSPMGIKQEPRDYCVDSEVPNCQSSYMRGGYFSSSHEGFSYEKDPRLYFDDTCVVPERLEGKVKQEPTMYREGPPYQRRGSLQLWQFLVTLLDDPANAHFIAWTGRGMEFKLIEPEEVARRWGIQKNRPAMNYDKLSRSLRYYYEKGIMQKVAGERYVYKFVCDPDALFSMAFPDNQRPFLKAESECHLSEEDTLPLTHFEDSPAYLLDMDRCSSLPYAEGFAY
Procedure, shortened: as §1

[3] = molecular target: HSF1 (Homo sapiens, UniProt Q00613 1-529); conditions: protein: recombinant; tags: N-terminal GST; chain copies: 3; dsDNA, one strand shown
HSF1, sequence (Q00613 whole entry): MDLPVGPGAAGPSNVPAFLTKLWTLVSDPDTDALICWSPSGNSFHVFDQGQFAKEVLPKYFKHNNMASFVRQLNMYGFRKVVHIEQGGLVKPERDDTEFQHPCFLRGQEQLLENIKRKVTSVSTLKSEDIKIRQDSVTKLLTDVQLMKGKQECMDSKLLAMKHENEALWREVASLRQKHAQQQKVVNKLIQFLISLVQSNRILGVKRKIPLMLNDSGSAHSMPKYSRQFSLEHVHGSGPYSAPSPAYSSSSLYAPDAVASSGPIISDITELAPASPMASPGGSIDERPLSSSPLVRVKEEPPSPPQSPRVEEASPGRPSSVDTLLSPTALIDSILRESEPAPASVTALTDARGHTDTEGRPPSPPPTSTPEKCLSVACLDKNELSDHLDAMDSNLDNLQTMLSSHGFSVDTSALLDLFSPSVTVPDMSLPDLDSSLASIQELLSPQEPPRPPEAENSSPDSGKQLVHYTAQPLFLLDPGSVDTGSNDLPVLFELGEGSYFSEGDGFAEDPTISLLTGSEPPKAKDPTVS
Procedure, shortened: as §1

[4] = molecular target: T2, SPIC (Homo sapiens, UniProt Q8N5J4 1-248); conditions: protein: recombinant; tags: N-terminal GST; dsDNA, one strand shown
T2 sequence: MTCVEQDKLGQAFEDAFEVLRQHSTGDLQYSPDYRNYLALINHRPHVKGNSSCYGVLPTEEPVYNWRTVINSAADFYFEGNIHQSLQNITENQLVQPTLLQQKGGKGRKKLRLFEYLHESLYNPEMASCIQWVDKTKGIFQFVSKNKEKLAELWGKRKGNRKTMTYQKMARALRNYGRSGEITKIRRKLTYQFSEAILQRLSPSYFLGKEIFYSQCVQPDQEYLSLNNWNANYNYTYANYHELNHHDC
Procedure, shortened: as §1

[5] = molecular target: ELF4 (Homo sapiens, UniProt Q99607 1-663); conditions: protein: recombinant; tags: N-terminal GST; dsDNA, one strand shown
ELF4, sequence (Q99607 whole entry): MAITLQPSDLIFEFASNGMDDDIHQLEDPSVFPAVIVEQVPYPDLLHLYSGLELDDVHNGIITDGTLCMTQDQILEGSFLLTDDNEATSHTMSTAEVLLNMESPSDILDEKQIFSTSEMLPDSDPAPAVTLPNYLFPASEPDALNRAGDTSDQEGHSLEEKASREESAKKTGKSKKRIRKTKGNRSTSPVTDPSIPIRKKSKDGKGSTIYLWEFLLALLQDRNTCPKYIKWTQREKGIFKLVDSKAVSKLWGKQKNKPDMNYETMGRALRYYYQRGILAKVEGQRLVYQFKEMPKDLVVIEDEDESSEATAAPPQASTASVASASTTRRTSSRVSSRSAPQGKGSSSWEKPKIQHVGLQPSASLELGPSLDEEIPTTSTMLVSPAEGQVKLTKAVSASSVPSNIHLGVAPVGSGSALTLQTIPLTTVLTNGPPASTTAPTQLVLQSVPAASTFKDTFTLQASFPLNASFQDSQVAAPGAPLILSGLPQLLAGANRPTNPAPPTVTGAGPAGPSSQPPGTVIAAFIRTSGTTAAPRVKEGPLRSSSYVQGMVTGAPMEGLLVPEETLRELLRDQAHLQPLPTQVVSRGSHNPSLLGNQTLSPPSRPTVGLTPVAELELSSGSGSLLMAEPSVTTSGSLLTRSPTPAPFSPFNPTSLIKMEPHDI
Procedure, shortened: as §1

[6] = molecular target: T3, ELK4 (Homo sapiens, UniProt P28324-2 1-405); conditions: protein: recombinant; tags: N-terminal GST; dsDNA, one strand shown
T3 sequence: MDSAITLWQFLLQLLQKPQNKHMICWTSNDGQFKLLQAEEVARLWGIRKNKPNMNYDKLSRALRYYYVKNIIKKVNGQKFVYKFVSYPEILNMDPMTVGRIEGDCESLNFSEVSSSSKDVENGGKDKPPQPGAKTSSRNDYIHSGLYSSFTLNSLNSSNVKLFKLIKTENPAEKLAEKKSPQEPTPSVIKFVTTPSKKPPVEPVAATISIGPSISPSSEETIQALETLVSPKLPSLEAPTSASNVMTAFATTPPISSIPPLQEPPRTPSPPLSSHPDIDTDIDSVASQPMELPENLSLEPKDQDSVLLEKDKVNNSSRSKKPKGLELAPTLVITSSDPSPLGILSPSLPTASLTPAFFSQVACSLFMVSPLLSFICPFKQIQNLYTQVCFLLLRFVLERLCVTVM
Procedure, shortened: as §1

[7] = molecular target: T4, ETV2 (Homo sapiens, UniProt O00321 1-342); conditions: protein: recombinant; tags: N-terminal GST; dsDNA, one strand shown
T4 sequence: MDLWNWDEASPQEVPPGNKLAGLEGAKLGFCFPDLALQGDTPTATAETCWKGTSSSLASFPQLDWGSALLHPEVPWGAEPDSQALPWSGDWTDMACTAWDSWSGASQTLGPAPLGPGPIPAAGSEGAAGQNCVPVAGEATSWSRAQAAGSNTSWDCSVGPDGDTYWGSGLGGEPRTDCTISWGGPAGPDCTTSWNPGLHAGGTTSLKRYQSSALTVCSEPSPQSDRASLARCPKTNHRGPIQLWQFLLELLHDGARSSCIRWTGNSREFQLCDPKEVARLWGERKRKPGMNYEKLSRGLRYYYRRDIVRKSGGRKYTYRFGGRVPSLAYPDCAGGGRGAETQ
Procedure, shortened: as §1

[8] = molecular target: T5, ELF3 (Homo sapiens, UniProt P78545 1-371); conditions: protein: recombinant; tags: N-terminal GST; dsDNA, one strand shown
T5 sequence: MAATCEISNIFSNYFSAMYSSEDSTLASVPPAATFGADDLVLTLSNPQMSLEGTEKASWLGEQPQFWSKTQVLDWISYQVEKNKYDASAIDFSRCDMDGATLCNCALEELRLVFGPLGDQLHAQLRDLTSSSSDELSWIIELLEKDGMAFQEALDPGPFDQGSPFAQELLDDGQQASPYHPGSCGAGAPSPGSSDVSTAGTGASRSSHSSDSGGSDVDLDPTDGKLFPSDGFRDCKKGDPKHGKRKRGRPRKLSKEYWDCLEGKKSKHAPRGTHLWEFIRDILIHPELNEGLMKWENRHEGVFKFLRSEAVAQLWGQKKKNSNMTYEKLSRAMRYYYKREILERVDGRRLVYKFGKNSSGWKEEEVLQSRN
Procedure, shortened: as §1

[9] = molecular target: CRX (Homo sapiens, UniProt O43186 1-299); conditions: protein: recombinant; tags: N-terminal GST; dsDNA, one strand shown
CRX, sequence (O43186 whole entry): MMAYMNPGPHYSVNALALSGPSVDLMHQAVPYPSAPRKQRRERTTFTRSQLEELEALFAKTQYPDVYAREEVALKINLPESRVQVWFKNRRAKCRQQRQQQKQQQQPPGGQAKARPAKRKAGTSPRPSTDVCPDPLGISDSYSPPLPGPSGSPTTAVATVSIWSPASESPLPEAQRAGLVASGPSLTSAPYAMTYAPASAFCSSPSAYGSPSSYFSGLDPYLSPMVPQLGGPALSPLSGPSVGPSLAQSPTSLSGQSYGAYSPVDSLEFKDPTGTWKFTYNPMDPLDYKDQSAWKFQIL
Procedure, shortened: as §1

[10] = molecular target: ETV1 (Homo sapiens, UniProt P50549 1-477); conditions: protein: recombinant; tags: N-terminal GST; dsDNA, one strand shown
ETV1, sequence (P50549 whole entry): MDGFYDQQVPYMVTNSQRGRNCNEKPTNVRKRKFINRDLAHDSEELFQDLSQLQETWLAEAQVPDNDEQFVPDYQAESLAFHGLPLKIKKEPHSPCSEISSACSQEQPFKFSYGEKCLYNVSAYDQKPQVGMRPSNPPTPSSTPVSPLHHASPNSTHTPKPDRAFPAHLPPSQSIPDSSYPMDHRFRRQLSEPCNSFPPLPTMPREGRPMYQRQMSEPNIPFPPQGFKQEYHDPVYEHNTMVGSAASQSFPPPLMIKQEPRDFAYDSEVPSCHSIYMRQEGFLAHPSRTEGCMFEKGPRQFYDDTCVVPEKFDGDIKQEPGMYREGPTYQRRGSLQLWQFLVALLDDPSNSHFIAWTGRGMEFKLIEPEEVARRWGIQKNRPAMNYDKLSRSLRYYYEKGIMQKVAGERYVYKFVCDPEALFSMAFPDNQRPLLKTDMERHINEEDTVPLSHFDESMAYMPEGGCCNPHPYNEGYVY
Procedure, shortened: as §1

[11] = molecular target: T6, ERF (Homo sapiens, UniProt P50548 1-548); conditions: protein: recombinant; tags: N-terminal GST; dsDNA, one strand shown
T6 sequence: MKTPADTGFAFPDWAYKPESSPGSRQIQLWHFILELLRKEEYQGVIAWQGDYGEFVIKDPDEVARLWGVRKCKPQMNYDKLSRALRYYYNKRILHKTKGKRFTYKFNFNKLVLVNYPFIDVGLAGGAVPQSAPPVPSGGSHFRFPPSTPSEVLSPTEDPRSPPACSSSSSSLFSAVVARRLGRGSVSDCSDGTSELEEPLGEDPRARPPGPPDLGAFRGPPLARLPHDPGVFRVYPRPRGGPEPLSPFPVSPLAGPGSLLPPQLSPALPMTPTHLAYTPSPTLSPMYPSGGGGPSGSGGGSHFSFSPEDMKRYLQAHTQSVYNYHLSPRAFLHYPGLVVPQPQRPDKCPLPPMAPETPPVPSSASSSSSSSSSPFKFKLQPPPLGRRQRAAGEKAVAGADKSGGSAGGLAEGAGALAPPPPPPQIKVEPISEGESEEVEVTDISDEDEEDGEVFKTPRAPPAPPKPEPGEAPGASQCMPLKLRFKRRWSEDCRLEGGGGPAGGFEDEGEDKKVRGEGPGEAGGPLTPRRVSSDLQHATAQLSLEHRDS
Procedure, shortened: as §1

[12] = molecular target: T7, ETV3L (Homo sapiens, UniProt Q6ZN32 1-361); conditions: protein: recombinant; tags: N-terminal GST; dsDNA, one strand shown
T7 sequence: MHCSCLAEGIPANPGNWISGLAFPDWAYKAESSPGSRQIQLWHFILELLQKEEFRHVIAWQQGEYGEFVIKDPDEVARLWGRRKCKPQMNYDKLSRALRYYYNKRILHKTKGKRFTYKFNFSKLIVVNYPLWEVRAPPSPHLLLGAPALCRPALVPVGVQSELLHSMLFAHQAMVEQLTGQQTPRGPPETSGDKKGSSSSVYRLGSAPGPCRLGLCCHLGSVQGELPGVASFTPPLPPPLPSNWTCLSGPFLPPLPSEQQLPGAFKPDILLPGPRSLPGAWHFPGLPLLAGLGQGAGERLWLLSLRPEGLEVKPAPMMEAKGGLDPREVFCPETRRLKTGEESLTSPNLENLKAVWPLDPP
Procedure, shortened: as §1

[13] = molecular target: T8, ETS2 (Homo sapiens, UniProt P15036 1-469); conditions: protein: recombinant; tags: N-terminal GST; dsDNA, one strand shown
T8 sequence: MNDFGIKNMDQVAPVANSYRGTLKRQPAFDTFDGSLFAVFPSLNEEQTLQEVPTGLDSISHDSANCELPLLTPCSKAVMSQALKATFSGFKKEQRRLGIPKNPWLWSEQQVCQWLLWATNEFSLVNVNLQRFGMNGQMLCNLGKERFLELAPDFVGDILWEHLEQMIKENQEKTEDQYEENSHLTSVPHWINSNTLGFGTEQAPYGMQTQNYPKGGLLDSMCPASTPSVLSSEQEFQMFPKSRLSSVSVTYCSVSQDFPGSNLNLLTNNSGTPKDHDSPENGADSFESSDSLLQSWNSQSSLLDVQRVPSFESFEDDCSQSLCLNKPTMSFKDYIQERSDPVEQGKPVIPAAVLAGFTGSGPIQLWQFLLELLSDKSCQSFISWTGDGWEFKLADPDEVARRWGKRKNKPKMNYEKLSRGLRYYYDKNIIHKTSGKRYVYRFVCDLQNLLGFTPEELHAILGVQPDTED
Procedure, shortened: as §1

[14] = molecular target: T9, SPDEF (Homo sapiens, UniProt O95238 1-335); conditions: protein: recombinant; tags: N-terminal GST; dsDNA, one strand shown
T9 sequence: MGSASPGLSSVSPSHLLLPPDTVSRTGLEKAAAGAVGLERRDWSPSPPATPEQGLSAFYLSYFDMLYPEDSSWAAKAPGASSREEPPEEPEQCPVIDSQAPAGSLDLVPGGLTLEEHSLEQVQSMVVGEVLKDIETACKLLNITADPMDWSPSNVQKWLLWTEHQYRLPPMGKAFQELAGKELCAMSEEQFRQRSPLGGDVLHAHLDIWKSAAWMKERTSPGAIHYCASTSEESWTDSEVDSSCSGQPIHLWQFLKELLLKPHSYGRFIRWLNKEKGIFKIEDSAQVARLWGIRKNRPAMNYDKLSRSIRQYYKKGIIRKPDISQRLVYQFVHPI
Procedure, shortened: as §1

[15] = molecular target: T10, ETV7 (Homo sapiens, UniProt Q9Y603 1-341); conditions: protein: recombinant; tags: N-terminal GST; dsDNA, one strand shown
T10 sequence: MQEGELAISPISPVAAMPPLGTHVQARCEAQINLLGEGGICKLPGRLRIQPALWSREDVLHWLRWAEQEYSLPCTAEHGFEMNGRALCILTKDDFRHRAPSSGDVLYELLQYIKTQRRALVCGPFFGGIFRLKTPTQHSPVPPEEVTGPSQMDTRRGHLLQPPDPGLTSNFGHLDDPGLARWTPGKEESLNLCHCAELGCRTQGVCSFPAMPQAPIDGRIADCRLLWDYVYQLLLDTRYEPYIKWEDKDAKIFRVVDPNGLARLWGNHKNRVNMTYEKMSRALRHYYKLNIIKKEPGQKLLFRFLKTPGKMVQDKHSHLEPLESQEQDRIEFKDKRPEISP
Procedure, shortened: as §1

[16] = molecular target: T11, ELF5 (Homo sapiens, UniProt Q9UKW6-2 1-255); conditions: protein: recombinant; tags: N-terminal GST; dsDNA, one strand shown
T11 sequence: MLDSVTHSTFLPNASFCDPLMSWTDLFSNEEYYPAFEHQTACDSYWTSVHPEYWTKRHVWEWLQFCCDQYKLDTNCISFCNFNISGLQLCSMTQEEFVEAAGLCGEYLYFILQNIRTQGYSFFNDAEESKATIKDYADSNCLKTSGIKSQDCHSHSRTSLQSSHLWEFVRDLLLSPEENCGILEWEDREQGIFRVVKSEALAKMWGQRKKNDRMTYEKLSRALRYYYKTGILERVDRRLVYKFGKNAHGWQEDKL
Procedure, shortened: as §1

[17] = molecular target: T12, ETV3 (Homo sapiens, UniProt P41162-2 1-143); conditions: protein: recombinant; tags: N-terminal GST; dsDNA, one strand shown
T12 sequence: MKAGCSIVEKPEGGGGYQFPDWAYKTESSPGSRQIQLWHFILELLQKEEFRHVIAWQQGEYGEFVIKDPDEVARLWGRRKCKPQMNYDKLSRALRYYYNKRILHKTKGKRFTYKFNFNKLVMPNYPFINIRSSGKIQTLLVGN
Procedure, shortened: as §1

[18] = molecular target: ETV6 (Homo sapiens, UniProt P41212 1-452); conditions: protein: recombinant; tags: N-terminal GST; dsDNA, one strand shown
ETV6, sequence (P41212 whole entry): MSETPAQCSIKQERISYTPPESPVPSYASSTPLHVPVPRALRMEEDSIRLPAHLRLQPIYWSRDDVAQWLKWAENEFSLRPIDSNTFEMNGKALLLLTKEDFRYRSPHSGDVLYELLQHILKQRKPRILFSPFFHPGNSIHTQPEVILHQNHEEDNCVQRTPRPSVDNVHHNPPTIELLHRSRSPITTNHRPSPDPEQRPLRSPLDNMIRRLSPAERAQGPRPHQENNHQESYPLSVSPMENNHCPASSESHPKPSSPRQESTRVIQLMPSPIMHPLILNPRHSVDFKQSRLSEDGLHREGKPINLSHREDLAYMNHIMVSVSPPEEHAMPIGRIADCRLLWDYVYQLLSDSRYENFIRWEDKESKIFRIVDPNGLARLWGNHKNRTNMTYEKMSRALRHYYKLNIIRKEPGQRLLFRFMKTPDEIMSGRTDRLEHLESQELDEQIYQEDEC
Procedure, shortened: as §1

TAACTA
binding signal [1]: 1.25 fold enrichment (6-mer frequency, TF over GST control)
binding signal [2]: 1.29 fold enrichment (6-mer frequency, TF over GST control)
binding signal [3]: 1.51 fold enrichment (6-mer frequency, TF over GST control)
binding signal [4]: 1.36 fold enrichment (6-mer frequency, TF over GST control)
binding signal [5]: 1.48 fold enrichment (6-mer frequency, TF over GST control)
binding signal [6]: 1.26 fold enrichment (6-mer frequency, TF over GST control)
binding signal [7]: 1.49 fold enrichment (6-mer frequency, TF over GST control)
binding signal [8]: 1.33 fold enrichment (6-mer frequency, TF over GST control)
binding signal [9]: 1.87 fold enrichment (6-mer frequency, TF over GST control)
binding signal [10]: 1.24 fold enrichment (6-mer frequency, TF over GST control)
binding signal [11]: 1.38 fold enrichment (6-mer frequency, TF over GST control)
binding signal [12]: 1.21 fold enrichment (6-mer frequency, TF over GST control)
binding signal [13]: 1.4 fold enrichment (6-mer frequency, TF over GST control)
binding signal [14]: 1.26 fold enrichment (6-mer frequency, TF over GST control)
binding signal [15]: 1.29 fold enrichment (6-mer frequency, TF over GST control)
binding signal [16]: 1.3 fold enrichment (6-mer frequency, TF over GST control)
binding signal [17]: 1.29 fold enrichment (6-mer frequency, TF over GST control)
binding signal [18]: 1.36 fold enrichment (6-mer frequency, TF over GST control)
